From ChEMBL document CHEMBL2218924, “A broad activity screen in support of a chemogenomic map for kinase signalling research and drug discovery” (Biochem J, 2013)

What was measured:
[1] = biological target: Mitogen-activated protein kinase 10 (Homo sapiens) (UniProt P53779); settings: at 10 µM
[2] = biological target: Vascular endothelial growth factor receptor 2 (Homo sapiens) (UniProt P35968); settings: at 1 µM
[3] = biological target: Vascular endothelial growth factor receptor 2 (Homo sapiens) (UniProt P35968); settings: at 10 µM
[4] = biological target: LIM domain kinase 1 (Homo sapiens) (UniProt P53667); settings: at 1 µM
LIM domain kinase 1 (Homo sapiens), sequence (P53667 whole entry, looked up, the tested form may be a part): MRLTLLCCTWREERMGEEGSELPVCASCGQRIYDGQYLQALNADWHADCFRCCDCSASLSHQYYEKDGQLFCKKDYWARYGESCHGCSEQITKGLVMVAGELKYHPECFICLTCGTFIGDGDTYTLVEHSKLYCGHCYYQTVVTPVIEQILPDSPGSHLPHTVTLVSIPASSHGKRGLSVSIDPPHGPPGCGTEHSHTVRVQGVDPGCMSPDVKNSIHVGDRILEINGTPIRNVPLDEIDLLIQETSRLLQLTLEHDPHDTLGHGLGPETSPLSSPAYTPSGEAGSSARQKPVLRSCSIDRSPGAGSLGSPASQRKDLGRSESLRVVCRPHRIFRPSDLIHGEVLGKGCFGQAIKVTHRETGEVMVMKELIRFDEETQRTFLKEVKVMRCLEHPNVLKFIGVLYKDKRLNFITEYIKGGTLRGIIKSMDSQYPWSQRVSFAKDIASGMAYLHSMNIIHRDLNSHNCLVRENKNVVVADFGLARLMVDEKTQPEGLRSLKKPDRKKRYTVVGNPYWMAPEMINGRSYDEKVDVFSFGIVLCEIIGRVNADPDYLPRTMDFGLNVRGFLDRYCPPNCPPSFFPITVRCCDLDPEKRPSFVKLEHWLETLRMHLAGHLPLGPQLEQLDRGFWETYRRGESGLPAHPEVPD

[5] = biological target: LIM domain kinase 1 (Homo sapiens) (UniProt P53667); settings: at 10 µM
[6] = biological target: T1, Serine/threonine-protein kinase STK11 (Homo sapiens) (UniProt Q15831); settings: at 1 µM
T1 sequence (whole entry): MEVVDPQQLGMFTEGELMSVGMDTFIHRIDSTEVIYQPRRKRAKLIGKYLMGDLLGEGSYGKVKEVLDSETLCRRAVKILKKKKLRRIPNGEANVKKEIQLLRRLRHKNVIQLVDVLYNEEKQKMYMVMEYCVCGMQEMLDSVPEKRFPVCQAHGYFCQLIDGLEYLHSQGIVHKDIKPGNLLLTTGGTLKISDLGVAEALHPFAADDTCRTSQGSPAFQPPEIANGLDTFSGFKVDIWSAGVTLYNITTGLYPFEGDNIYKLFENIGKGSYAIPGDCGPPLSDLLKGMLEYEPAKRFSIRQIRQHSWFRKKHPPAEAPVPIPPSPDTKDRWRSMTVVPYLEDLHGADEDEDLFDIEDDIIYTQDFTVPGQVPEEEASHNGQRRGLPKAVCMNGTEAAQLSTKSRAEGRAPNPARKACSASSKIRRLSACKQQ

[7] = biological target: Serine/threonine-protein kinase 10 (Homo sapiens) (UniProt O94804); settings: at 1 µM
[8] = biological target: Serine/threonine-protein kinase 10 (Homo sapiens) (UniProt O94804); settings: at 10 µM
[9] = biological target: Tyrosine-protein kinase Lck (Homo sapiens) (UniProt P06239); settings: at 1 µM
Tyrosine-protein kinase Lck (Homo sapiens), sequence (P06239 2-509 limits assumed): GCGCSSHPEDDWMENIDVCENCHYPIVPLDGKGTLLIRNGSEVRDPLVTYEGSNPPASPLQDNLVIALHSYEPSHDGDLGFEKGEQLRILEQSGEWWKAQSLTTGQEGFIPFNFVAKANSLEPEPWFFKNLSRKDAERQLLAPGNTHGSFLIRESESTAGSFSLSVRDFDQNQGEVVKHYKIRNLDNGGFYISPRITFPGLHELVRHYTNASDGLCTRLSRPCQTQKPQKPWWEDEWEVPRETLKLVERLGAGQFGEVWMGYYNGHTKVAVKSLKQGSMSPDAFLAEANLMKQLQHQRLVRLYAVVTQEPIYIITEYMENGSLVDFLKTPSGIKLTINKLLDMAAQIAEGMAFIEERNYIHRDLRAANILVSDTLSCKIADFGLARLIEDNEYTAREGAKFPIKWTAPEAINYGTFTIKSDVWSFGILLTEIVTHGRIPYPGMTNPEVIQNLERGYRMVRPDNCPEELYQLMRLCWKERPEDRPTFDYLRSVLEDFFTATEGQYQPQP

[10] = biological target: Tyrosine-protein kinase Lck (Homo sapiens) (UniProt P06239); settings: at 10 µM
[11] = biological target: Tyrosine-protein kinase Lck (Homo sapiens) (UniProt P06239); settings: at 1 µM; remark: listed apart in the source
[12] = biological target: Tyrosine-protein kinase Lck (Homo sapiens) (UniProt P06239); settings: at 10 µM; remark: listed apart in the source
[13] = biological target: Tyrosine-protein kinase Lyn (Homo sapiens) (UniProt P07948); settings: at 1 µM
Tyrosine-protein kinase Lyn (Homo sapiens), sequence (P07948 2-512 limits assumed): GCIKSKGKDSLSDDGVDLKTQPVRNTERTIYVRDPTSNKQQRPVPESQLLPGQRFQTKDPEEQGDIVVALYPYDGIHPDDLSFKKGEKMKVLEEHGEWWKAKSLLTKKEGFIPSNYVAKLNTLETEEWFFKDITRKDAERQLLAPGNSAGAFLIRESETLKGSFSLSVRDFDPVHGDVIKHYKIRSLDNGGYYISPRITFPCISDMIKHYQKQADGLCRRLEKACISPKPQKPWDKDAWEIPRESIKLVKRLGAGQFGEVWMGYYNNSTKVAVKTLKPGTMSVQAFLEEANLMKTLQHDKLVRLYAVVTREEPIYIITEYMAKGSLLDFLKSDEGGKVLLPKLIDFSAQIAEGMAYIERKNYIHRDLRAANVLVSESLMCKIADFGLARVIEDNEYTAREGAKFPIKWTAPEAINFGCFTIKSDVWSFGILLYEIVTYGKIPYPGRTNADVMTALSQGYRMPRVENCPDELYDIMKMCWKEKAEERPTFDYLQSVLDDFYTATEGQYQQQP

[14] = biological target: Tyrosine-protein kinase Lyn (Homo sapiens) (UniProt P07948); settings: at 10 µM
[15] = biological target: Mitogen-activated protein kinase 3 (Homo sapiens) (UniProt P27361); settings: at 1 µM
Mitogen-activated protein kinase 3 (Homo sapiens), sequence (P27361 whole entry): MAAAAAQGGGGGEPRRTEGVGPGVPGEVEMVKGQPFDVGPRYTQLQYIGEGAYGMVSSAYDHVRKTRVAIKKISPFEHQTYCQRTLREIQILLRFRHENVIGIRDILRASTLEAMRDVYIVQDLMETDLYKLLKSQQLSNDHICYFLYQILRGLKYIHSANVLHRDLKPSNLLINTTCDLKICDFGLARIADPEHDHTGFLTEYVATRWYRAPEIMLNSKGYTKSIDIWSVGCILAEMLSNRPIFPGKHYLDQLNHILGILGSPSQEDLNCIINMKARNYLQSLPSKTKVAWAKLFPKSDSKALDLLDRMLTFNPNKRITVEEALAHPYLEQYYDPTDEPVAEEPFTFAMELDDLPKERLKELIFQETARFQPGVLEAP

[16] = biological target: Mitogen-activated protein kinase 3 (Homo sapiens) (UniProt P27361); settings: at 10 µM
[17] = biological target: Mitogen-activated protein kinase 1 (Homo sapiens) (UniProt P28482); settings: at 1 µM
Mitogen-activated protein kinase 1 (Homo sapiens), sequence (P28482 whole entry): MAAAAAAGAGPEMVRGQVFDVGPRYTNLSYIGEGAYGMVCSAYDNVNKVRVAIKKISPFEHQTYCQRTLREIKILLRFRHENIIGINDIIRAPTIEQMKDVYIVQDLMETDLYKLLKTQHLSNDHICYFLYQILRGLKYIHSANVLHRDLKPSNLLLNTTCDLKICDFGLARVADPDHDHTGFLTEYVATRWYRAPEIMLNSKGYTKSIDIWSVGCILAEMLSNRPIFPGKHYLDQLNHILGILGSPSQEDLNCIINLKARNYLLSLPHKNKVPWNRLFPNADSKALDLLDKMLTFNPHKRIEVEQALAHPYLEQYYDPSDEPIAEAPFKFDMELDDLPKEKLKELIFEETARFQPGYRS

[18] = biological target: Mitogen-activated protein kinase 1 (Homo sapiens) (UniProt P28482); settings: at 10 µM
[19] = biological target: MAP kinase-activated protein kinase 2 (Homo sapiens) (UniProt P49137); settings: at 1 µM
MAP kinase-activated protein kinase 2 (Homo sapiens), sequence (P49137 whole entry, looked up): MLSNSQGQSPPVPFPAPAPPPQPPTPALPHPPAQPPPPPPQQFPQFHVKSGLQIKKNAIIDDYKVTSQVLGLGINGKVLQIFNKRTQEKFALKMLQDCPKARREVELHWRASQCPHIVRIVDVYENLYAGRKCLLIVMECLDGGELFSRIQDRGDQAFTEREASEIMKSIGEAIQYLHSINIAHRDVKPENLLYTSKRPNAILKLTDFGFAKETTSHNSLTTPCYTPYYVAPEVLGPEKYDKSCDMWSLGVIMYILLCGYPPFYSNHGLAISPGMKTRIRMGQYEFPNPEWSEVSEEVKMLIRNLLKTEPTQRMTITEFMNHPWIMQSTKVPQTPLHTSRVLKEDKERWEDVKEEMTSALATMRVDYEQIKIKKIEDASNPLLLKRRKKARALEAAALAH

[20] = biological target: T1, Serine/threonine-protein kinase STK11 (Homo sapiens); settings: at 10 µM

Mitogen-activated protein kinase 10 (Homo sapiens), sequence (P53779 whole entry): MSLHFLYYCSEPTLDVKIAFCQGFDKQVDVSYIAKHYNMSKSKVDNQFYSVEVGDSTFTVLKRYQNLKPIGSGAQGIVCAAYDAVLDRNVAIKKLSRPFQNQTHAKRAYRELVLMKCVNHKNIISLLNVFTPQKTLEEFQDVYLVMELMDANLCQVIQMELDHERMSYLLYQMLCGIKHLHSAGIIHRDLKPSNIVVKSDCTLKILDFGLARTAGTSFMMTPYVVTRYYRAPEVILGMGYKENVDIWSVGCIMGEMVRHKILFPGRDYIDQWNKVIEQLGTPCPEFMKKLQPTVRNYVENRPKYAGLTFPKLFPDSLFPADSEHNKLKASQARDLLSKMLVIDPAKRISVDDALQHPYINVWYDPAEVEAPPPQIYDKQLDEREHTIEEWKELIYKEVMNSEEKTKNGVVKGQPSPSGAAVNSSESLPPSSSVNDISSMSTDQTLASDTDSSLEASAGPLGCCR
Vascular endothelial growth factor receptor 2 (Homo sapiens), sequence (P35968 whole entry, the tested form may be a part): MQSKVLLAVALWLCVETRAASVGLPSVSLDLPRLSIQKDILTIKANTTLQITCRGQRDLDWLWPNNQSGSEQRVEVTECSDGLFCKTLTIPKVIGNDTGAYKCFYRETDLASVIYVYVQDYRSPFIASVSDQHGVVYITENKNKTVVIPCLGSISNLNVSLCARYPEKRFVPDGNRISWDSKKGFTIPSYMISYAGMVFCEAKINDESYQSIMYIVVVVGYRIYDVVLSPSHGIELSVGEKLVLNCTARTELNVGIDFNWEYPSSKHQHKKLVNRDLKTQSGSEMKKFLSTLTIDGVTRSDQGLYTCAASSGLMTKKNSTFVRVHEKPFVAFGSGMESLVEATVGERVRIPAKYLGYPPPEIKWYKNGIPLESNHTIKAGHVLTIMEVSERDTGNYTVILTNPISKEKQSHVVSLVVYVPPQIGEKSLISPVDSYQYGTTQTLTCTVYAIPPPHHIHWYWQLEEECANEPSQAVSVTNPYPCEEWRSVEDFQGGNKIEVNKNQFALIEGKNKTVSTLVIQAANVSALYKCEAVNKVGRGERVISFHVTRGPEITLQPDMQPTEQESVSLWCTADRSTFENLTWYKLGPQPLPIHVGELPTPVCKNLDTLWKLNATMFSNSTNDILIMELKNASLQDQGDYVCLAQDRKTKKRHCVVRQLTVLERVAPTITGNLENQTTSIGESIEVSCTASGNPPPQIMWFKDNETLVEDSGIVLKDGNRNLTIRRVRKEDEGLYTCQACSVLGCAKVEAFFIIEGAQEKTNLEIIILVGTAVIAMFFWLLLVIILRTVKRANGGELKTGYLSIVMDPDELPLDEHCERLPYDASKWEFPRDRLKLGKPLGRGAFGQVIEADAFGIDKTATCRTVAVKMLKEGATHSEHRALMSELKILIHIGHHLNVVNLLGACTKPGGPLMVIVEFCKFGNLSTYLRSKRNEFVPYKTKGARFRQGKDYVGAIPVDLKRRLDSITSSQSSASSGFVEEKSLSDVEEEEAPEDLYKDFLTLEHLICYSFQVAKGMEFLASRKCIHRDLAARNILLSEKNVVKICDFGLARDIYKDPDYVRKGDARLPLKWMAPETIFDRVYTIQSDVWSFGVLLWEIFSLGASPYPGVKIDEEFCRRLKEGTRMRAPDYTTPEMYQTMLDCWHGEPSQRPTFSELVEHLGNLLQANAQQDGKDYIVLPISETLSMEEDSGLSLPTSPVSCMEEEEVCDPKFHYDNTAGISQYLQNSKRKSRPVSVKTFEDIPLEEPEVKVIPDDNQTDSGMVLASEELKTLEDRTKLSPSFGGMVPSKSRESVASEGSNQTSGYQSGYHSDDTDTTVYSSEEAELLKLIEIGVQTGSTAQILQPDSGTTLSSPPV

Compound	residual activity [1]	residual activity [2]	residual activity [3]	residual activity [4]	residual activity [5]	residual activity [6]	residual activity [7]	residual activity [8]	residual activity [9]	residual activity [10]	residual activity [11]	residual activity [12]	residual activity [13]	residual activity [14]	residual activity [15]	residual activity [16]	residual activity [17]	residual activity [18]	residual activity [19]	residual activity [20]
Oc1ccc(Nc2nc(-c3ccc(Cl)cc3)cs2)cc1	115%	104%	92%	102%	102%	108%	109%	107%	93%	103%	98%	79%	84%	56%	96%	81%	114%	107%	108%	
CCN(CC)C(=O)c1ccc(Nc2nc(OCC3CCCCC3)c3nc[nH]c3n2)cc1	-4%	33%	3%	39%	10%		45%	13%	10%	3%	20%	7%	20%	1%		29%	99%	42%	81%	
Cc1cc(Nc2nc(-c3ccccc3)nc3ccccc23)n[nH]1	12%	5%	1%	51%	18%		50%	10%	23%	6%	36%	13%	9%	4%			106%			71%
Cc1cncc2cccc(S(=O)(=O)N3CCCN(C(=O)CN)C[C@H]3C)c12	124%	99%	74%	92%	51%	91%	54%	21%	97%	68%	84%	78%	82%	46%	79%	86%			88%	69%
CO[C@H]1[C@@H](OC)C[C@H](C)[C@@H](OC)C2=CC(=O)C=C(NC(=O)/C(C)=C/C=C/[C@H](OC)[C@@H](OC(N)=O)/C(C)=C/[C@@H]1C)C2=O	110%	97%	87%	109%	90%	97%	100%		142%	86%	93%	85%	85%	57%	88%	89%	105%	97%	101%	90%
CO[C@@H]1[C@H](N(C)C(=O)c2ccccc2)C[C@H]2O[C@]1(C)n1c3ccccc3c3c4c(c5c6ccccc6n2c5c31)C(=O)NC4	27%	3%	2%	22%	4%	95%	21%	9%	13%	5%	5%	6%	6%	2%	75%		101%	98%	75%	93%
Cc1ccc(S(=O)(=O)/C=C/C#N)cc1	84%	101%	95%	92%	92%	94%	109%	108%	96%	94%	87%	97%	92%	94%	97%	114%	113%	110%	93%	100%
O=C1NC(=O)/C(=C\c2ccc3nccnc3c2)S1	104%	87%	63%	91%	81%	90%	71%	35%	108%	84%	81%	61%	99%	89%	82%	77%	98%	96%	87%	78%
Cc1ccc(NC2=CC(=O)c3sc(C)nc3C2=O)cc1	82%	97%	89%	84%	82%	98%	113%	105%	86%	80%	92%	98%	80%	71%	102%	120%	108%	106%	85%	98%
N#CC(C#N)=C(N)/C(C#N)=C/c1ccc(O)cc1	88%		92%				98%	96%					93%	70%			118%		94%	
Cc1nc2cc3nc(-c4cccs4)cnc3cc2n1C	107%	36%	5%	116%	99%	97%	107%	99%	112%	54%	89%	48%	91%	32%	114%	95%	100%	103%	104%	107%
COc1cc2ncc(-c3ccccc3)nc2cc1OC	79%						90%	88%		75%	86%	80%	67%	58%	89%	81%				
O=c1cc(-c2cccc3c2Sc2ccccc2S3)oc(N2CCOCC2)c1	89%	90%	89%	98%	92%	95%	98%	101%	103%	94%	112%	102%	92%	86%	110%	125%	107%	100%	100%	99%
